# How the values were obtained:
# Details in all cases: concentration: 1 μM, replicates: in singlicate; n = 1
# LRRK2 = test system: LRRK2
# LTK = test system: LTK
# LYN = test system: LYN
# LZK = test system: T1, LZK
# T1 construct: gene MAP3K13
# MAK = test system: MAK
# MAP3K15 = test system: MAP3K15
# MAP3K1 = test system: MAP3K1
# MAP3K2 = test system: MAP3K2
# MAP3K3 = test system: MAP3K3
# MAP3K4 = test system: MAP3K4
# MAP4K2 = test system: MAP4K2
# MAP4K3 = test system: MAP4K3
# MAP4K4 = test system: MAP4K4
# MAP4K5 = test system: MAP4K5
# MAPKAPK2 = test system: MAPKAPK2
# MAPKAPK5 = test system: MAPKAPK5
# MARK1 = test system: MARK1
# MARK2 = test system: MARK2
# MARK3 = test system: MARK3
# MARK4 = test system: MARK4
# 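Also: KINOMEscan kinase panel screen.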
SMILES,%Inh (LRRK2),%Inh (LTK),%Inh (LYN),%Inh (LZK),%Inh (MAK),%Inh (MAP3K15),%Inh (MAP3K1),%Inh (MAP3K2),%Inh (MAP3K3),%Inh (MAP3K4),%Inh (MAP4K2),%Inh (MAP4K3),%Inh (MAP4K4),%Inh (MAP4K5),%Inh (MAPKAPK2),%Inh (MAPKAPK5),%Inh (MARK1),%Inh (MARK2),%Inh (MARK3),%Inh (MARK4)
NS(=O)(=O)c1cccc(N/C=C2\C(=O)Nc3ccc(S(=O)(=O)Cc4c(Cl)cccc4Cl)cc32)c1 [GSK398099],0%,0%,0%,0%,28%,0%,15%,0%,0%,0%,0%,19%,28%,0%,20%,0%,0%,0%,0%,0%
FC(F)(F)c1ccccc1-c1cc(-c2c[nH]nc2-c2ccccn2)ccn1 [GW679396],1%,5%,0%,11%,35%,0%,11%,0%,0%,24%,0%,0%,10%,3%,0%,8%,0%,0%,0%,12%
Cc1ccc(NC(=O)Nc2ccccc2)cc1-c1ccc(C(=O)Nc2ccncc2)cc1 [GSK1398471],0%,0%,66%,0%,17%,0%,8%,0%,0%,0%,0%,2%,1%,0%,1%,0%,0%,1%,45%,0%
CNc1nc(-c2ccc3c(N)n[nH]c3c2)cc(N2C[C@@H](C(=O)NC3CCCCC3)OC[C@H]2C)n1 [GSK2375584],0%,0%,0%,35%,0%,0%,0%,0%,0%,0%,0%,0%,15%,9%,17%,2%,10%,0%,0%,18%
Cc1cnc(N)c(/C=C/c2cncc(C(=O)NCCc3ccc(Cl)cc3Cl)c2)c1.Cl [GSK190937],0%,0%,20%,0%,9%,0%,7%,0%,0%,0%,4%,0%,17%,18%,,,0%,6%,0%,0%
CS(=O)(=O)CCNCc1nc(-c2ccc3ncnc(Nc4ccc5c(cnn5Cc5ccccc5)c4)c3c2)cs1.Cl.Cl [GW569716],22%,0%,0%,42%,11%,0%,12%,1%,0%,5%,0%,9%,0%,0%,19%,0%,0%,0%,0%,0%
CC(=O)c1c(C)c2cnc(Nc3ccc(N4CCNCC4)cn3)nc2n(C2CCCC2)c1=O,0%,0%,0%,89%,0%,0%,0%,0%,0%,14%,0%,17%,0%,0%,0%,0%,6%,0%,0%,13%
Cc1ccc(NC(=O)Nc2ccc(Cl)c(C(F)(F)F)c2)cc1-c1ccc(C(=O)Nc2ccncc2)cc1 [GSK1398470],0%,4%,42%,0%,15%,0%,3%,0%,0%,14%,0%,8%,29%,12%,7%,0%,0%,13%,8%,0%
CN1c2ccc(-c3ccc(C(N)=O)cc3)cc2-c2[nH]ncc2S1(=O)=O,0%,0%,0%,0%,0%,0%,0%,21%,12%,0%,1%,6%,29%,23%,0%,0%,14%,0%,0%,27%
CC(C)c1cc(-c2ccc3c(N)n[nH]c3c2)nc(N)n1 [GSK2250882],0%,0%,0%,0%,0%,0%,0%,2%,2%,1%,0%,0%,1%,0%,23%,0%,0%,9%,0%,0%
COc1cccc(CNC(=O)NC2CCN(c3ccnc(Nc4ccc(F)cc4)n3)C2)c1 (stereo not drawn) [GSK1379723],25%,59%,0%,0%,23%,0%,7%,0%,0%,13%,0%,8%,2%,1%,16%,0%,0%,0%,0%,0%
CNC(=O)c1ccc(C)c(-n2c(C)cc(OCc3ccc(F)cc3F)c(Br)c2=O)c1,0%,0%,1%,0%,0%,0%,0%,0%,0%,6%,0%,0%,0%,0%,0%,0%,0%,1%,0%,0%
COc1cc2ncnc(Nc3cccc(Br)c3)c2cc1OC.Cl [GI230329],0%,0%,67%,38%,34%,0%,2%,33%,29%,4%,0%,0%,0%,0%,0%,0%,0%,0%,0%,5%
Fc1ccc(-c2nc3n(c2-c2ccncc2)CCS3)cc1 [GI98581],14%,22%,0%,3%,63%,0%,13%,6%,0%,10%,0%,0%,26%,11%,1%,0%,0%,0%,0%,12%
CCn1c(-c2ccccc2)nc2cnccc21 [SB-733416],51%,0%,0%,0%,11%,22%,14%,2%,0%,0%,0%,9%,18%,8%,34%,0%,13%,0%,10%,26%
CCn1c(-c2c(N)noc2C)nc2cnccc21 [SB-737856],0%,10%,0%,0%,0%,0%,0%,17%,0%,19%,0%,2%,10%,0%,19%,0%,0%,0%,0%,0%

SMILES,%Inh (LRRK2),%Inh (LTK),%Inh (LYN),%Inh (LZK),%Inh (MAK),%Inh (MAP3K15),%Inh (MAP3K1),%Inh (MAP3K2),%Inh (MAP3K3),%Inh (MAP3K4),%Inh (MAP4K2),%Inh (MAP4K3),%Inh (MAP4K4),%Inh (MAP4K5),%Inh (MAPKAPK2),%Inh (MAPKAPK5),%Inh (MARK1),%Inh (MARK2),%Inh (MARK3),%Inh (MARK4)
COc1cccc(C2=C(Nc3cc(Cl)c(O)c(Cl)c3)C(=O)NC2=O)c1 [SB-390767],55%,96.8%,0%,0%,4%,0%,12%,0%,0%,7%,0%,0%,0%,1%,15%,0%,0%,0%,0%,0%
O=c1cc(N2CCOCC2)nc2n(Cc3ccccc3F)ccn12 [GSK2297428],0%,21%,0%,0%,8%,0%,2%,0%,0%,0%,0%,0%,0%,0%,0%,0%,100%,0%,0%,69%
Cc1ccc(NC(=O)Nc2ccccc2F)cc1-c1ccc(C(=O)Nc2ccncc2)cc1 [GSK1398477],15%,16%,47%,0%,30%,0%,12%,5%,0%,24%,0%,21%,29%,27%,37%,0%,8%,5%,0%,19%
Cc1ccccc1Cn1ccn2c(=O)cc(N3CCOCC3)nc12 [GSK2269905],0%,0%,0%,0%,0%,0%,2%,0%,0%,30%,0%,0%,0%,0%,19%,0%,99.2%,0%,0%,96.6%
Cc1ccc(NC(=O)Nc2ccc(Cl)cc2)cc1-c1ccc(C(=O)Nc2ccncc2)cc1 [GSK1398472],0%,2%,30%,3%,18%,0%,3%,16%,0%,6%,0%,0%,5%,6%,19%,0%,0%,0%,0%,1%
CC(C)c1ccc(O)cc1Nc1ccnc2ccc(C(F)(F)F)cc12 [GW482059],51%,0%,0%,0%,25%,13%,0%,0%,1%,13%,0%,0%,26%,37%,16%,0%,0%,0%,0%,6%
Cc1ccc(NC(=O)c2ccc(Cl)cc2)cc1-c1ccc(C(=O)Nc2ccncc2)cc1 [GSK1398467],100%,19%,30%,3%,0%,0%,12%,0%,0%,0%,0%,0%,13%,3%,24%,0%,36%,80%,0%,0%
COc1ccc(Nc2nccc(N3CCC(NC(=O)C(C)c4ccc(Cl)cc4)CC3)n2)cc1 (stereo not drawn) [GSK1379812],0%,27%,0%,36%,64%,0%,12%,0%,0%,15%,0%,0%,3%,0%,6%,0%,15%,19%,0%,22%
COc1nccc(-c2c(-c3ccc(F)cc3)ncn2CCCN2CCOCC2)n1 [SB-282852],0%,0%,0%,0%,29%,0%,0%,0%,13%,7%,0%,0%,0%,0%,5%,0%,0%,7%,24%,0%
O=C(Nc1n[nH]c2nc(-c3cccs3)c(Br)cc12)C1CCCC1 [SB-743341],28%,17%,0%,36%,77%,32%,49%,5%,28%,0%,0%,0%,0%,0%,5%,17%,22%,8%,2%,19%
COC(=O)C(NC(=O)NC1CCN(c2ccnc(Nc3ccc(F)cc3)n2)C1)c1ccccc1 (stereo not drawn) [GSK1379712],0%,30%,7%,18%,0%,0%,6%,0%,0%,6%,0%,0%,1%,2%,18%,6%,0%,7%,1%,8%
CC(=O)c1cccc(NC(=O)NC2CCN(c3ccnc(Nc4ccc(F)cc4)n3)C2)c1 (stereo not drawn) [GSK1379710],14%,0%,0%,28%,47%,7%,3%,0%,0%,30%,11%,8%,13%,16%,16%,0%,0%,0%,16%,0%
COc1ccc2cc(-c3nc(-c4ccccc4C(C)C)[nH]c3-c3ccncc3)ccc2c1 [SB-660566],13%,3%,20%,0%,0%,17%,20%,28%,0%,16%,0%,0%,31%,3%,16%,0%,7%,0%,0%,3%
Cn1cnc2c(N)ncnc21 [SKF-97623],0%,0%,0%,2%,0%,0%,0%,0%,0%,0%,0%,14%,0%,13%,25%,0%,0%,0%,0%,0%
COc1ccc(-c2coc3ccc(-c4nnc(C)o4)cc23)cc1,0%,0%,10%,0%,0%,0%,0%,0%,0%,8%,0%,0%,0%,0%,0%,0%,100%,30%,0%,100%
